# In PubChem BioAssay AID1159580 (chemical genetic matrix, 2015):
# The whole screen tested about 5,500 compounds, of which about 2,000 (36%) were called active. Roughly 18% stayed inconclusive and do not appear here. This is one part of the list. A number with no mark means an inactive call. Cut-off read from the data, not from the text of the source: active = normalized growth mostly below about 0.91 (no sharp cut-off); inconclusive = no clear call, values can overlap the other calls; inactive = mostly above about 0.92.
# Assay: chemical genetic growth profiling, strain panel (AID 1159580);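 note: tested at 20 µM; growth read once vehicle control cultures reached saturation at 30 °C; 1 = growth at the plate median or of vehicle wells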
# Conditions: S. cerevisiae deletion strains, growth OD
# [1] = locus YAL040C, strain CLN3, stronger effect = lower value
# [2] = locus YCL061C, strain MRC1 (second series), stronger effect = lower value
# [3] = locus YDR363W, strain ESC2, stronger effect = lower value
# [4] = locus YER002W, strain NOP16, stronger effect = lower value
# [5] = locus YGR229C, strain SMI1, stronger effect = lower value
# [6] = locus YNL153C, strain GIM3, stronger effect = lower value
# [7] = locus YNL175C, strain NOP13, stronger effect = lower value
# [8] = locus YNL197C, strain WHI3, stronger effect = lower value
# [9] = locus YNL224C, strain SQS1, stronger effect = lower value
# [10] = locus YOR083W, strain WHI5 (second series), stronger effect = lower value
# [11] = locus YMR263W, strain SAP30, stronger effect = lower value
# [12] = locus YHR030C, strain SLT2, stronger effect = lower value
# [13] = locus YJL187C, strain SWE1, stronger effect = lower value
# [14] = locus YNL322C, strain KRE1, stronger effect = lower value
# [15] = locus YPL241C, strain CIN2, stronger effect = lower value
structure (smiles),measurement,setting,value
COC(=O)C(N)Cc1ccc(Cl)cc1 (configuration not stated),normalized growth,[1],0.998
same,normalized growth,[2],0.993
same,normalized growth,[3],0.976
same,normalized growth,[4],0.988
same,normalized growth,[5],0.99
same,normalized growth,[6],1.01
same,normalized growth,[7],0.965
same,normalized growth,[8],0.965
same,normalized growth,[9],0.984
same,normalized growth,[10],0.91
CC(=O)NC(CS)C(=O)O (configuration not stated),normalized growth,[1],0.975
same,normalized growth,[2],0.993
same,normalized growth,[3],1.03
same,normalized growth,[4],0.994
same,normalized growth,[5],1.02
same,normalized growth,[11],0.988
same,normalized growth,[6],0.979
same,normalized growth,[7],0.974
same,normalized growth,[8],0.988
same,normalized growth,[9],0.983
same,normalized growth,[10],0.996
Cc1ncc(CO)c(CO)c1O,normalized growth,"locus YAL021C, strain ccr4, stronger effect = lower value",1.02
same,normalized growth,"locus YAL026C, strain drs2, stronger effect = lower value",1.02
same,normalized growth,"locus YAL030W, strain snc1, stronger effect = lower value",1.03
same,normalized growth,"locus YBL061C, strain skt5, stronger effect = lower value",1.02
same,normalized growth,"locus YBR009C, strain hhf1, stronger effect = lower value",1.01
same,normalized growth,"locus YBR023C, strain chs3, stronger effect = lower value",1.03
same,normalized growth,"locus YBR171W, strain sec66, stronger effect = lower value",1.04
same,normalized growth,"locus YBR231C, strain swc5, stronger effect = lower value",1.02
same,normalized growth,"locus YBR279W, strain paf1, stronger effect = lower value",1.01
same,normalized growth,"locus YCL011C, strain gbp2, stronger effect = lower value",1.02
same,normalized growth,"locus YCL016C, strain dcc1, stronger effect = lower value",1.01
same,normalized growth,"locus YCL069W, strain vba3, stronger effect = lower value",1.04
same,normalized growth,"locus YCR088W, strain abp1, stronger effect = lower value",1.01
same,normalized growth,"locus YDL005C, strain med2, stronger effect = lower value",1.03
same,normalized growth,"locus YDL040C, strain nat1, stronger effect = lower value",1.02
same,normalized growth,"locus YDR001C, strain nth1, stronger effect = lower value",1.03
same,normalized growth,"locus YDR069C, strain doa4, stronger effect = lower value",1.03
same,normalized growth,"locus YDR137W, strain rgp1, stronger effect = lower value",1.03
same,normalized growth,"locus YDR159W, strain sac3, stronger effect = lower value",1
same,normalized growth,"locus YDR195W, strain ref2",1.03
same,normalized growth,"locus YDR297W, strain sur2, stronger effect = lower value",1.03
same,normalized growth,"locus YDR334W, strain swr1, stronger effect = lower value",1.03
same,normalized growth,"locus YDR335W, strain msn5, stronger effect = lower value",1.02
same,normalized growth,"locus YDR392W, strain spt3, stronger effect = lower value",1.01
same,normalized growth,"locus YEL003W, strain gim4, stronger effect = lower value",1.02
same,normalized growth,"locus YEL037C, strain rad23, stronger effect = lower value",1.02
same,normalized growth,"locus YEL061C, strain CIN8 (second series), stronger effect = lower value",1.02
same,normalized growth,"locus YER015W, strain faa2, stronger effect = lower value",1.03
same,normalized growth,"locus YER016W, strain bim1, stronger effect = lower value",1
same,normalized growth,"locus YER111C, strain swi4, stronger effect = lower value",1.02
same,normalized growth,"locus YER155C, strain BEM2 (second series), stronger effect = lower value",1.07
same,normalized growth,"locus YFR010W, strain ubp6, stronger effect = lower value",1.02
same,normalized growth,"locus YGL167C, strain pmr1, stronger effect = lower value",1.03
same,normalized growth,"locus YGL173C, strain kem1, stronger effect = lower value",1.04
same,normalized growth,"locus YGL227W, strain vid30, stronger effect = lower value",1.02
same,normalized growth,"locus YGL240W, strain doc1, stronger effect = lower value",1.01
same,normalized growth,"locus YGL253W, strain hxk2, stronger effect = lower value",1.03
same,normalized growth,"locus YHR013C, strain ard1, stronger effect = lower value",1.03
same,normalized growth,"locus YHR027C, strain rpn1, stronger effect = lower value",1.02
same,normalized growth,[12],0.956
same,normalized growth,"locus YHR079C, strain IRE1, stronger effect = lower value",0.98
same,normalized growth,"locus YHR142W, strain chs7, stronger effect = lower value",1.02
same,normalized growth,"locus YJL092W, strain hpr5, stronger effect = lower value",1.01
same,normalized growth,"locus YJL095W, strain BCK1 (second series), stronger effect = lower value",1.02
same,normalized growth,"locus YJL095W, strain BCK1, stronger effect = lower value",0.973
same,normalized growth,"locus YJL115W, strain asf1, stronger effect = lower value",1.03
same,normalized growth,"locus YJL129C, strain trk1, stronger effect = lower value",1.04
same,normalized growth,"locus YJL154C, strain vps35, stronger effect = lower value",1.03
same,normalized growth,"locus YJL164C, strain tpk1, stronger effect = lower value",1.01
same,normalized growth,"locus YJL166W, strain qcr8, stronger effect = lower value",1.02
same,normalized growth,[13],1.03
same,normalized growth,"locus YJR066W, strain TOR1, stronger effect = lower value",0.911
same,normalized growth,"locus YKL160W, strain elf1, stronger effect = lower value",1.01
same,normalized growth,"locus YKR026C, strain gcn3, stronger effect = lower value",1.02
same,normalized growth,"locus YKR091W, strain srl3, stronger effect = lower value",1.02
same,normalized growth,"locus YLL001W, strain dnm1, stronger effect = lower value",0.999
same,normalized growth,"locus YLL026W, stronger effect = lower value",1.02
same,normalized growth,"locus YLL041C, strain sdh2, stronger effect = lower value",1.02
same,normalized growth,"locus YLR027C, strain aat2, stronger effect = lower value",1.01
same,normalized growth,"locus YLR113W, strain HOG1, stronger effect = lower value",0.962
same,normalized growth,"locus YLR221C, strain rsa3, stronger effect = lower value",1
same,normalized growth,"locus YLR258W, strain gsy2, stronger effect = lower value",1.02
same,normalized growth,"locus YLR262C, strain YPT6 (second series), stronger effect = lower value",1.04
same,normalized growth,"locus YLR320W, strain mms22, stronger effect = lower value",1.04
same,normalized growth,"locus YLR342W, strain FKS1, stronger effect = lower value",1.02
same,normalized growth,"locus YLR357W, strain rsc2, stronger effect = lower value",1
same,normalized growth,"locus YLR370C, strain arc18, stronger effect = lower value",1.03
same,normalized growth,"locus YLR384C, strain iki3, stronger effect = lower value",1.02
same,normalized growth,"locus YML120C, strain ndi1, stronger effect = lower value",1.02
same,normalized growth,"locus YMR058W, strain fet3, stronger effect = lower value",1.02
same,normalized growth,"locus YMR125W, strain sto1, stronger effect = lower value",1.01
same,normalized growth,"locus YMR129W, stronger effect = lower value",1.02
same,normalized growth,"locus YMR205C, strain PFK2, stronger effect = lower value",1.05
same,normalized growth,"locus YMR231W, strain pep5, stronger effect = lower value",1.03
same,normalized growth,"locus YNL071W, strain lat1, stronger effect = lower value",1.02
same,normalized growth,"locus YNL183C, strain NPR1, stronger effect = lower value",0.927
same,normalized growth,"locus YNL209W, strain ssb2, stronger effect = lower value",1.03
same,normalized growth,"locus YNL248C, strain rpa49, stronger effect = lower value",1.03
same,normalized growth,"locus YNL322C, strain KRE1 (second series), stronger effect = lower value",1.04
same,normalized growth,"locus YNR049C, strain mso1, stronger effect = lower value",1.03
same,normalized growth,"locus YOR001W, strain rrp6, stronger effect = lower value",1.03
same,normalized growth,"locus YOR070C, strain gyp1, stronger effect = lower value",1.03
same,normalized growth,"locus YOR080W, strain dia2, stronger effect = lower value",1.04
same,normalized growth,"locus YOR083W, strain WHI5, stronger effect = lower value",0.975
same,normalized growth,"locus YOR106W, strain vam3, stronger effect = lower value",1.03
same,normalized growth,"locus YOR231W, strain MKK1, stronger effect = lower value",0.957
same,normalized growth,"locus YOR265W, strain rbl2, stronger effect = lower value",1.03
same,normalized growth,"locus YOR270C, strain vph1, stronger effect = lower value",1.08
same,normalized growth,"locus YOR290C, strain snf2, stronger effect = lower value",1.02
same,normalized growth,"locus YPL051W, strain arl3, stronger effect = lower value",1.02
same,normalized growth,"locus YPL078C, strain atp4, stronger effect = lower value",1.02
same,normalized growth,"locus YPL106C, strain sse1, stronger effect = lower value",1.04
same,normalized growth,"locus YPL240C, strain hsp82, stronger effect = lower value",1.04
same,normalized growth,"locus YPL256C, strain CLN2, stronger effect = lower value",0.975
CC(=O)C1=C(C)Nc2ccccc2S1,normalized growth,"locus YAL013W, strain DEP1, stronger effect = lower value",0.959
same,normalized growth,"locus YBR229C, strain ROT2, stronger effect = lower value",0.949
same,normalized growth,"locus YDL101C, strain DUN1, stronger effect = lower value",0.938
same,normalized growth,"locus YDR150W, strain NUM1, stronger effect = lower value",0.911
same,normalized growth,"locus YEL061C, strain CIN8, stronger effect = lower value",0.943
same,normalized growth,"locus YGR078C, strain PAC10, stronger effect = lower value",0.982
same,normalized growth,[5],1.02
same,normalized growth,[12],0.922
same,normalized growth,"locus YHR087W, strain rtc3, stronger effect = lower value",1.01
same,normalized growth,[13],0.954
same,normalized growth,"locus YJR075W, strain HOC1, stronger effect = lower value",0.974
same,normalized growth,"locus YLR039C, strain RIC1, stronger effect = lower value",0.978
same,normalized growth,"locus YLR058C, strain SHM2 (second series), stronger effect = lower value",0.987
same,normalized growth,"locus YLR085C, strain ARP6, stronger effect = lower value",0.622 (active)
same,normalized growth,"locus YLR262C, strain YPT6, stronger effect = lower value",1.03
same,normalized growth,"locus YML094W, strain GIM5, stronger effect = lower value",0.888
same,normalized growth,"locus YMR219W, strain ESC1, stronger effect = lower value",0.971
same,normalized growth,[11],0.852 (active)
same,normalized growth,[6],0.963
same,normalized growth,"locus YNL298W, strain CLA4 (second series), stronger effect = lower value",0.857
same,normalized growth,[14],1.02
same,normalized growth,"locus YNR030W, strain Alg12, stronger effect = lower value",0.804 (active)
same,normalized growth,"locus YPL055C, strain LGE1, stronger effect = lower value",0.795
same,normalized growth,[15],0.849 (active)
same,normalized growth,"locus YPR135W, strain CTF4, stronger effect = lower value",0.623 (active)
CCCN(CCC)C(=O)Cc1c(-c2ccc(Cl)cc2)nc2c(Cl)cc(Cl)cn12,normalized growth,[1],1
same,normalized growth,[3],1.01
same,normalized growth,[4],1.05
same,normalized growth,"locus YMR307W, strain GAS1, stronger effect = lower value",1
same,normalized growth,"locus YNL128W, strain TEP1, stronger effect = lower value",1.01
same,normalized growth,[6],1.02
same,normalized growth,[7],1.03
same,normalized growth,[8],1.03
same,normalized growth,[9],1.01
same,normalized growth,[14],0.985
same,normalized growth,[10],1.08
same,normalized growth,[15],0.992
